± gives the standard deviation.
T1: HaloTag-ATRX ADD domain (163-292)
T1 chain: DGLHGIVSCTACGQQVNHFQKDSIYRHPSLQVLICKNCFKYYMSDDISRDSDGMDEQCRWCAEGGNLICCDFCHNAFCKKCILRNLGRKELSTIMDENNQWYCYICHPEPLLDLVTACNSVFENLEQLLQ


Biological target: T1, HaloTag-ATRX ADD domain (163-292)
Test: peptide microarray binding signal (635 nm), min-max normalized on array (fraction of array maximum); higher = stronger binding
Settings: peptide region: Unmod H1 variant; binder concentration: 50 nM
Outline: (§1)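 Triplicate spots of histone 13-mer peptide–cellulose conjugates with a Cy3 tracer were printed on nitrocellulose and probed for 1 h at 4°C with biotin-labelled HaloTag reader fusions (10 nM to 1 μM) plus streptavidin-Alexa Fluor 647 or rabbit histone antibodies (1:10,000 to 1:2,000) plus anti-rabbit Alexa 647. An Axon GenePix 4000B read the 635 nm channel. Binding signal is the spot-triplicate mean intensity after min-max scaling within each library.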

Binder	peptide microarray binding signal
AGKKAKKPAKAAA [Unmod H1 variant A G K K A K K P A K A A A]	0.0147 ± 0.00057
TKTKATGASKKLK [Unmod H1 variant T K T K A T G A S K K L K]	0.032 ± 0.02
PAGPSVSELIVQA [Unmod H1 variant P A G P S V S E L I V Q A]	0.0127 ± 0.00021
LNKKASSVETKPG [Unmod H1 variant L N K K A S S V E T K P G]	0.0199 ± 0.0032
SKKSVKTPKKAKK [Unmod H1 variant S K K S V K T P K K A K K]	0.0224 ± 0.0075

Same assay, conditions: peptide region: Unmod H1 variant; binder concentration: 500 nM

Binder	peptide microarray binding signal
AGKKAKKPAKAAA [Unmod H1 variant A G K K A K K P A K A A A]	0.0114 ± 0.0028
TKTKATGASKKLK [Unmod H1 variant T K T K A T G A S K K L K]	0.0136 ± 0.00069
PAGPSVSELIVQA [Unmod H1 variant P A G P S V S E L I V Q A]	0.00367 ± 0.00014
LNKKASSVETKPG [Unmod H1 variant L N K K A S S V E T K P G]	0.0256 ± 0.00069
SKKSVKTPKKAKK [Unmod H1 variant S K K S V K T P K K A K K]	0.00633 ± 9.9e-05

Biological target: HaloTag-ING2 PHD (mouse Ing2 200-280)
Test: as above
Settings: peptide region: Unmod H1 variant; binder concentration: 10 nM
Outline: as §1

Binder	peptide microarray binding signal
AGKKAKKPAKAAA [Unmod H1 variant A G K K A K K P A K A A A]	0.00507 ± 0.00099
TKTKATGASKKLK [Unmod H1 variant T K T K A T G A S K K L K]	0.00257 ± 9.1e-05
PAGPSVSELIVQA [Unmod H1 variant P A G P S V S E L I V Q A]	0.00203 ± 3.6e-05
LNKKASSVETKPG [Unmod H1 variant L N K K A S S V E T K P G]	0.00776 ± 0.0013
SKKSVKTPKKAKK [Unmod H1 variant S K K S V K T P K K A K K]	0.00113 ± 3.2e-05

Same assay, conditions: peptide region: Unmod H1 variant; binder concentration: 100 nM

Binder	peptide microarray binding signal
AGKKAKKPAKAAA [Unmod H1 variant A G K K A K K P A K A A A]	0.00539 ± 0.00095
TKTKATGASKKLK [Unmod H1 variant T K T K A T G A S K K L K]	0.00829 ± 0.00095
PAGPSVSELIVQA [Unmod H1 variant P A G P S V S E L I V Q A]	0.00177 ± 3.1e-05
LNKKASSVETKPG [Unmod H1 variant L N K K A S S V E T K P G]	0.0114 ± 0.00013
SKKSVKTPKKAKK [Unmod H1 variant S K K S V K T P K K A K K]	0.00206 ± 0.00011

Biological target: anti-H3K4me3 antibody ab8580
Test: as above
Settings: peptide region: Unmod H1 variant; binder concentration: 1:2,000 dilution
Outline: as §1

Binder	peptide microarray binding signal
AGKKAKKPAKAAA [Unmod H1 variant A G K K A K K P A K A A A]	0.000585 ± 4.5e-05
TKTKATGASKKLK [Unmod H1 variant T K T K A T G A S K K L K]	0.000642 ± 2.2e-05
PAGPSVSELIVQA [Unmod H1 variant P A G P S V S E L I V Q A]	0.00111 ± 0.00011
LNKKASSVETKPG [Unmod H1 variant L N K K A S S V E T K P G]	0.00126 ± 7.1e-05
SKKSVKTPKKAKK [Unmod H1 variant S K K S V K T P K K A K K]	0.000359 ± 9.7e-06

Same assay, conditions: peptide region: Unmod H1 variant; binder concentration: 1:10,000 dilution

Binder	peptide microarray binding signal
AGKKAKKPAKAAA [Unmod H1 variant A G K K A K K P A K A A A]	0.000856 ± 8.9e-06
TKTKATGASKKLK [Unmod H1 variant T K T K A T G A S K K L K]	0.001027 ± 1e-05
PAGPSVSELIVQA [Unmod H1 variant P A G P S V S E L I V Q A]	0.00097 ± 2.6e-05
LNKKASSVETKPG [Unmod H1 variant L N K K A S S V E T K P G]	0.00165 ± 3.2e-05
SKKSVKTPKKAKK [Unmod H1 variant S K K S V K T P K K A K K]	0.000628 ± 6.7e-06

Biological target: anti-H3K9me3 antibody ab8898
Test: as above
Settings: peptide region: Unmod H1 variant; binder concentration: 1:2,000 dilution
Outline: as §1

Binder	peptide microarray binding signal
AGKKAKKPAKAAA [Unmod H1 variant A G K K A K K P A K A A A]	0.000181
TKTKATGASKKLK [Unmod H1 variant T K T K A T G A S K K L K]	0.000181
PAGPSVSELIVQA [Unmod H1 variant P A G P S V S E L I V Q A]	0.000438 ± 1.7e-05
LNKKASSVETKPG [Unmod H1 variant L N K K A S S V E T K P G]	0.000921 ± 2e-05
SKKSVKTPKKAKK [Unmod H1 variant S K K S V K T P K K A K K]	0.000121 ± 1.3e-06

Same assay, conditions: peptide region: Unmod H1 variant; binder concentration: 1:10,000 dilution

Binder	peptide microarray binding signal
AGKKAKKPAKAAA [Unmod H1 variant A G K K A K K P A K A A A]	0.000692 ± 7.3e-06
TKTKATGASKKLK [Unmod H1 variant T K T K A T G A S K K L K]	0.000519 ± 5.6e-06
PAGPSVSELIVQA [Unmod H1 variant P A G P S V S E L I V Q A]	0.00075 ± 7.9e-06
LNKKASSVETKPG [Unmod H1 variant L N K K A S S V E T K P G]	0.00127 ± 4.6e-05
SKKSVKTPKKAKK [Unmod H1 variant S K K S V K T P K K A K K]	0.000577 ± 6.2e-06

Source: the supplement of paper PMC4022240
